# Compound activity: PubChem, several laboratories
# The list is not random: actives were taken first. Their share in the collection is about 21%.
# CYP2C9 inhib = blockers of cytochrome P450 2C9 activity – biochemical, luminescence, ADME assay, primary screen | P11712 | CYP2C9 Supersomes, luciferin-H conversion | inhibition, % at 5 µM | 96,000 compounds, 20% hits | AID 777, 2007;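 active means blocking of liver enzyme CYP2C9 beyond about 50% at 5 µM, limit read from the data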
# MRP resist rev = reversal of MRP1-mediated doxorubicin resistance, primary screen, H69AR cells, doxorubicin co-treatment; 85,000 compounds, 0.04% hits; differential viability (reversal), % at 10 µM; AID 602, 2007; H69AR cells + 2 uM doxorubicin, CellTiter-Glo, 72 h;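 active means viability drop by adding the cancer drug above about 55%, with treated viability meeting a 40% cutoff, limit read from the data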;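 further: larger differential means the compound sensitizes cells more to doxorubicin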
# MRP-1 activ = H69AR viability gain despite doxorubicin, primary screen, MRP-1 activator project, H69AR cells, CellTiter-Glo; AID 799, 2007; viability rescue; 140,000 compounds, 0.61% hits; viability increase, % at 10 µM;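 active means viability gain under doxorubicin at or above a set limit, the compound median plus 3 SD, cut at about 4.7% in these data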;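 further: MRP-1 overexpressing cells given doxorubicin 25 µM after compound pretreatment; 18-22 h compound pretreatment then 72 h with doxorubicin before readout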
# CYP2C9 act = human CYP2C9 activators, primary screen, biochemical, luminescence; Cytochrome P450 2C9 (Homo sapiens), P11712; recombinant CYP2C9, luciferin-H conversion; hits give high values; factor 1 = untreated enzyme, 0 = blocked; activation factor at 5 µM; 96,000 compounds, 1.4% hits; AID 1024, 2008;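 active means activation factor of 2 or more for CYP2C9 at a 5 µM dose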
# CYP2C19 inhib = blockers of cytochrome P450 2C19 activity – biochemical, luminescence, ADME assay, primary screen | 96,000 compounds, 21% hits | CYP2C19 Supersomes, luciferin-H EGE luminescence, 30 min | inhibition, % at 5 µM;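 active means CYP2C19 inhibition above a set limit at 5 µM in the primary screen, cut at about 50% in these data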
# Target sequence (P33261 whole entry, looked up): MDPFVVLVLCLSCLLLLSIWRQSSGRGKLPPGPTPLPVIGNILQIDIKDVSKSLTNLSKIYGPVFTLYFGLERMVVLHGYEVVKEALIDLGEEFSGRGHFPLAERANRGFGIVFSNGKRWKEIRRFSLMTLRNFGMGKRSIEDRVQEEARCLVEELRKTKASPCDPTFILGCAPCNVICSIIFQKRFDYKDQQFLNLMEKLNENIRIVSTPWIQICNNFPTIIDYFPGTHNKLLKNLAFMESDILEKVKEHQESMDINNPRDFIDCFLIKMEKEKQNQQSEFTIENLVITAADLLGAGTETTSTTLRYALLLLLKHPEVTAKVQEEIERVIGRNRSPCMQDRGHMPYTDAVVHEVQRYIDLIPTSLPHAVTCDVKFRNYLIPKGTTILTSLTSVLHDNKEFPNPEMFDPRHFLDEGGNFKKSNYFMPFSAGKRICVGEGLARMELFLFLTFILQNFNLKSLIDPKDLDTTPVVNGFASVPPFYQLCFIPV
# CYP2C19 activ = human CYP2C19 activators, primary screen, biochemical, luminescence. AID 1025, 2008. activation factor at 5 µM. recombinant CYP2C19, luciferin-H EGE luminescence; hits give high values; 0 = fully inhibited enzyme, 1 = untreated enzyme. 96,000 tested, under 10 active;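 active means activation factor of at least 2 at 5 µM in the primary screen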
# Numbers stand for hits; i = inactive; nt = no result shown.
SMILES,CYP2C9 inhib,MRP resist rev,MRP-1 activ,CYP2C9 act,CYP2C19 inhib,CYP2C19 activ
Oc1ccc(C=Nc2ccccc2-c2nc3ccccc3[nH]2)cc1,nt,nt,i,nt,nt,nt
CS(=O)(=O)N(CC(=O)NCc1ccncc1)c1cc(Cl)cc(Cl)c1,87,i,i,i,100,i
O=C(Nc1ccn(Cc2c(F)c(F)cc(F)c2F)n1)c1ccc(COc2ccc(Cl)cc2Cl)o1,99,nt,13,i,92,i
COc1ccc(S(=O)(=O)N2CCN(CCC(=O)Nc3ccc(F)cc3)CC2)cc1,nt,i,i,nt,nt,nt
CC(CNC(=O)C1CCCCC1C(=O)O)c1ccccc1 (stereo unspecified),i,i,i,i,i,i
Cc1nnc(SCc2nc3ccccc3s2)n1-c1ccccc1,nt,i,i,nt,nt,nt
CCOc1cc(S(=O)(=O)Nc2ccccn2)ccc1F,i,i,i,i,i,i
COc1ccc(OCC(O)CN2C(=O)NC(C)(C)C2=O)cc1 (stereo unspecified),nt,i,i,nt,nt,nt
CCOC(=O)c1cccc(NC2c3ccccc3C(=O)N2Cc2ccco2)c1 (stereo unspecified),i,i,i,i,i,i
COc1cccc(/C=N/NC(=O)C(=O)N2CCCC2)c1O,i,nt,5.4,i,i,i
Cc1ccc(-c2nc(Nc3ccccc3)n[nH]2)cc1,i,i,i,i,68.8,i
CCOC(=O)C(Oc1ccc2c(-c3ccc(OC)cc3)cc(=O)oc2c1C)c1ccccc1 (stereo unspecified),78,nt,i,i,i,i
COc1ccc(-n2c(C)c(C(C)=O)c(C(C)=O)c2C)cc1OC,i,i,i,i,68,i
COc1ccc(-n2c(Cc3cccn3C)nnc2SCC(=O)Nc2ccccc2F)cc1,i,i,i,i,i,i
O=[N+]([O-])c1ccc(N2CCN(CCO)CC2)cc1Sc1nc2ccccc2[nH]1,56,nt,i,i,i,i
CCOC(=O)c1ccc2[nH]c(C)c(CCC(C)=O)c(=O)c2c1,i,i,i,i,i,i
COC(=O)c1sc(N)c(C(=O)OC)c1COC(=O)c1c(C)noc1C,97,i,i,i,96,i
CC(=O)OC1CCC2(C)C(COc3ccc4ccc(=O)oc4c3)C(C)(O)CCC2C1(C)C (stereo unspecified),53,nt,i,i,i,i
CCOC(=O)C1=C(C)NC(C)=C(C(=O)OCC)C1/C=C/c1ccccc1OC,nt,nt,i,nt,nt,nt
CN(C)c1nc(N)nc(CSc2nnnn2-c2ccccc2)n1,i,i,i,i,52,i
CNS(=O)(=O)c1cccc(C(=O)OCC(=O)NCc2ccccc2)c1,i,nt,i,2.4,i,i
Clc1ccc(OCCN2CCN(c3ncnc4sccc34)CC2)cc1,56,nt,i,i,84,i
Cc1ccc(C)c(CSc2nc3ccncc3n2CC(=O)Nc2ccc(C)c(C)c2)c1,nt,nt,i,nt,nt,nt
CC(Sc1cccc(C(F)(F)F)c1)C(=O)NC(N)=O (stereo unspecified),i,i,i,2.4,i,i
Cc1nn(CC(=O)c2ccccc2)c(=O)c2nn(-c3ccccc3F)c(C)c12,nt,nt,i,nt,nt,nt
SMILES,CYP2C9 inhib,MRP resist rev,MRP-1 activ,CYP2C9 act,CYP2C19 inhib,CYP2C19 activ
CSc1ccccc1-n1nnnc1SCC(=O)Nc1cc(C)ccc1C,i,i,i,3.1,i,i
OC(CN1CCN(c2ccccn2)CC1)Cn1c2ccccc2c2ccccc21 (stereo unspecified),54,i,i,i,57,i
O=C(Nc1ccc(OCC(F)(F)C(F)F)c(C(F)(F)F)c1)c1ccccc1O,i,nt,i,i,i,i
O=C(CSc1nc2ccccc2[nH]1)NCC1CCCO1 (stereo unspecified),nt,nt,i,nt,nt,nt
COc1cc(OC)c2c(c1)C(=O)OC2,nt,nt,i,nt,nt,nt
Cc1n[nH]c(=O)n1-c1cccc(C(F)(F)F)c1,i,nt,i,i,i,i
COc1cc(SC)ccc1C(=O)N1CCCCCC1,nt,i,i,nt,nt,nt
Cc1cccc(NC(=O)CSc2nnc(Cn3cnc4ccccc43)o2)c1,nt,i,i,nt,nt,nt
O=C(Nc1nnc(C2CCCC2)s1)C1CCC1,56,i,i,i,i,i
Cc1ccc(NC(=O)C2(NC(=O)c3cccc(N4C(=O)CSC4c4ccccc4)c3)CCCCC2)cc1 (stereo unspecified),83.8,nt,i,i,i,i
Cc1cc(NC(=O)c2ccccc2-c2ccccc2)ccc1Br,nt,nt,i,nt,nt,nt
CCOC(=O)C1CCN(C(=O)/C=C/c2ccccc2OC)CC1,i,i,i,2.6,51.0,i
COc1ccc(C2N(C(=O)N3CCOCC3)CCN2S(=O)(=O)c2ccc(C)cc2)cc1 (stereo unspecified),i,i,i,i,i,i
COc1ccc2cc(CN(CCc3ccccc3)Cc3nnnn3CC3CCCO3)c(=O)[nH]c2c1 (stereo unspecified),63,i,i,i,i,i
Cn1c(C(=O)NCC2CCCO2)cc2oc3ccccc3c21 (stereo unspecified),81,nt,i,i,72,i
CCCCCSc1nnc2c(n1)OC(c1cccn1C)N(C(C)=O)c1ccccc1-2 (stereo unspecified),82.6,i,i,i,i,i
CCC(c1nnnn1C(C)(C)C)N1CCN(C2CCCC2)CC1 (stereo unspecified),i,i,i,i,i,i
COc1cccc(C2C3=C(CCCC3=O)Nc3nc(-c4cc(OC)c(OC)c(OC)c4)nn32)c1 (stereo unspecified),i,i,i,i,62,i
CCOP(=O)(OCC)c1nc(-c2ccc(C)cc2)oc1NCc1ccccc1,nt,nt,i,nt,nt,nt
N#Cc1c(C(F)(F)F)cc(-c2ccccc2Cl)[nH]c1=O,86.2,nt,i,i,i,i
CCCCCNC(=O)N[C@H](C(=O)O)C(C)C,nt,nt,i,nt,nt,nt
N#Cc1c(/N=C/c2cccs2)sc2c1CCCCC2,94,i,i,i,70,i
Cc1ccc(S(=O)(=O)c2cc(OC(=O)c3ccco3)ccc2OC(=O)c2ccco2)cc1,nt,nt,i,nt,nt,nt
CCn1c(CCNC(=O)c2ccccc2Cl)n[nH]c1=S,i,nt,i,i,i,i
CC(=O)NC(=O)COC(=O)/C=C/c1c(C)nn(Cc2c(Cl)cccc2Cl)c1Cl,i,i,i,i,i,i
